DAX1 inh-1: DAX1 (NR0B1) inhibition, primary screen. HEK293T StAR-luciferase reporter, SF-1/DAX-1 repression relief. inhibition, % at 6.8 µM. hit rate 1.1% among 370,000. AID 652010;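 active means inhibition above the mean over all tested compounds plus 3 SD, cut at about 3.6% in these data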;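 further: 0% = DAX-1 cells with DMSO and 100% = cells lacking DAX-1 with DMSO; higher inhibition means more luminescence from relief of DAX-1 repression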
ssDAF12 agonist: activators of S. stercoralis DAF-12 nuclear receptor; HEK293 ssDAF-12/GRIP1 lit1-tk-luc reporter, luminescence; % of 3 µM dafachronic acid response; activation, % at 6.8 µM; hit rate 1% among 370,000;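 active means activation above the mean over all tested compounds plus 3 SD, cut at about 0.9% in these data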;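 further: 0% = DMSO-only wells and 100% = 3 µM delta7-dafachronic acid wells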
DAX1 inh-2: inhibitors of human orphan nuclear receptor DAX1 (NR0B1). inhibition, % at 6.75 µM. P51843. HEK293 Gal4-DAX1 luciferase reporter, luminescence. hit rate 0.99% among 340,000;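 active means inhibition above the mean over all tested compounds plus 3 SD, cut at about 4.2% in these data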;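 further: 0% = DAX1-transfected cells with DMSO and 100% = empty-vector control cells with DMSO; inhibition shows as a rise in luminescence from relieved DAX1 repression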
Target sequence (P51843 207-470 limits assumed): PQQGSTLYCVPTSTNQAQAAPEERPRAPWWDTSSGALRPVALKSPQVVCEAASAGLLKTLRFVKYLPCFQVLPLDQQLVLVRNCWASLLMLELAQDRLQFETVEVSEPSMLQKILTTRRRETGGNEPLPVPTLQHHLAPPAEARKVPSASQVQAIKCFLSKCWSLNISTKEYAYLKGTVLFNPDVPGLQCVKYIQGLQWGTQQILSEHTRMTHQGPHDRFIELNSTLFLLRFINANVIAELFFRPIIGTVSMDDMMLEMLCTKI
hcDAF-12 act: H. contortus DAF-12 activation, primary screen | HEK293 hcDAF-12 lit1-tk-luc reporter, luminescence; 0% DMSO, 100% Δ7-dafachronic acid | hit rate 1.4% among 370,000 | activation, % at 6.8 µM | AID 652067;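 active means activation above the mean of all tested compounds plus 3 SD, cut at about 5.5% in these data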;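 further: 100% = response to 3 µM Δ7-dafachronic acid high control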
FXN GAA850 act: frataxin GAA850 promoter activation. HEK293 lucGAA850 FXN promoter luciferase reporter, 24 h; percent of 10 µM SAHA response. activation, % at 6 µM. hit rate 0.56% among 360,000;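 active means activation above the average of all compounds screened plus 3 SD, cutoff fixed separately per campaign, cut at about 7.5% in these data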;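 further: 0% = DMSO wells and 100% = 10 µM SAHA wells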
hgDAF12 agonist: hgDAF-12 agonism, primary luciferase screen; HEK293 GAL4-hgDAF12 UAS-luciferase reporter, agonist luminescence; normalized to butyrate control; activation, % at 6.8 µM; hit rate 1.8% among 370,000; AID 687014;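 active means activation above a cutoff set at the mean of all screened compounds plus 3 SD, cut at about 10% in these data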;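 further: 0% = DMSO wells and 100% = sodium butyrate wells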
LXR ag: LXR-beta agonism as hcDAF-12 counter-screen. 3,400 tested, under 10 active. AID 743027. HEK293 Gal4-LXR tk-luc reporter, luminescence, 24 h; normalized: DMSO 0%, positive control 100%. shares compounds with hcDAF-12 act. activation, % at 6.8 µM;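 active means mean percent activation of the reporter above a cutoff set as the average over tested compounds plus their standard deviation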
Target sequence (P55055 whole entry, looked up, the tested form may be a part): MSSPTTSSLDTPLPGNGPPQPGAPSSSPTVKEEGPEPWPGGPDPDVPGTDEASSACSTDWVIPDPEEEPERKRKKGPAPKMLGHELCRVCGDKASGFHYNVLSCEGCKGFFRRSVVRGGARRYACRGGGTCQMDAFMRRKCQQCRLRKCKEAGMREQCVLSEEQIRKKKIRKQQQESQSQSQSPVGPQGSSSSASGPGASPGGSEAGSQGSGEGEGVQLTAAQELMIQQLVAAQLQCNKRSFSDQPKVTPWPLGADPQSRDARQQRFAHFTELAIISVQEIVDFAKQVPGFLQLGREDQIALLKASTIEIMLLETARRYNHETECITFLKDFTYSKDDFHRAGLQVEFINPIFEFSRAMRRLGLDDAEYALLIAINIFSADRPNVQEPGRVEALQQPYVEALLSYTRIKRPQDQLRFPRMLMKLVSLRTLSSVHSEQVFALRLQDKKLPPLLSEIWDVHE
hcDAF12 ag: hcDAF-12 agonism, confirmation assay | shares compounds with hcDAF-12 act | HEK293 hcDAF-12 lit1-tk-luc reporter, luminescence; % of Δ7-dafachronic acid response | activation, % at 6.8 µM | hit rate 61% among 3,400 | AID 743032;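 active means mean activation across triplicate tests above the threshold derived from the earlier primary screen, cut at about 5.5% in these data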;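 further: 0% = DMSO only wells and 100% = 3 µM Δ7-dafachronic acid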
Numbers without * were called inactive; · = no result given. Shown are actives, neighbours in structure and some others; about 4.5% of the full set was active somewhere.

SMILES	DAX1 inh-1	ssDAF12 agonist	DAX1 inh-2	hcDAF-12 act	FXN GAA850 act	hgDAF12 agonist	LXR ag	hcDAF12 ag
COc1ccc(NC(=O)Cn2c(CCC(=O)O)ccc2-c2ccccc2)cc1	0.1	-0.4	0.1	-1.5	-1.5	1.2	·	·
O=C(Nc1ccccc1N1CCCCC1)c1ccc(-c2cccc(Cl)c2)o1	-0.2	-0.6	-2.1	7.4*	1.6	1.9	-0.2	5.2
CC(=O)Nc1ccc(C(=O)c2ccccc2)cc1	0.2	-1.2	-0.2	-1.4	4.2	2.3	·	·
Cc1ccc(CSc2ncnc3c2cnn3-c2ccccc2)cc1	-0.2	-2.1	1.2	1.7	3.0	-1.2	·	·
CC(=O)c1c(C)nc(Nc2nc3ccccc3s2)nc1C	0.6	1.6*	·	11.3*	6.3	8.7	1.6	13.1*
COC1=C[C@H](C(=O)NCCOC(C)=O)[C@H](C)[C@@H](c2ccccc2)CC1=O	-0.7	-0.8	·	-0.1	·	-1.4	·	·
COc1nc(Nc2ccccc2F)nc(OC)n1	0.0	-1.0	1.1	-0.8	5.5	-0.4	·	·
CC(C)(C)c1ccc(C(=O)NCCC(=O)N2CCCC2)cc1	1.7	0.4	3.0	7.0*	2.9	12.3*	0.9	4.9
CC1Cn2c(nnc2-c2ccc(F)cc2)S1 (configuration not stated)	1.8	1.0*	1.1	6.9*	0.7	0.2	-0.1	1.6
COC(=O)[C@]12C[C@H](CC(=O)NCC34CC5CC(CC(C5)C3)C4)C(=O)N(Cc3ccco3)C1=C[C@H](C1CCCC1)O[C@@H]2C	-1.1	-0.3	·	-2.8	·	-2.5	·	·
COc1ccc2c(c1OC)C(=O)N1c3ccccc3SC21 (configuration not stated)	1.9	0.8	1.9	8.8*	5.5	11.7*	0.8	7.5*
COc1ccc(-c2nnc(SCC(=O)NN=C(C)c3cccc4ccccc34)n2-c2ccc(C)cc2)cc1	-0.7	-1.8	·	0.4	·	-3.2	·	·
CC(=O)Oc1c(Br)cc(N(C(C)=O)S(=O)(=O)c2ccccc2)c2ccccc12	-1.7	0.5	-0.9	12.4*	-0.4	-0.2	-0.2	1.8
CC(=NNC(=O)CSc1nnc(-c2ccc(C(C)(C)C)cc2)n1-c1ccccc1)c1cccc2ccccc12	-0.6	-2.0	·	-0.9	·	2.4	·	·
COC(=O)[C@]1(Cc2ccccc2)N[C@H](CN(C)C(=O)Nc2ccc(Cl)cc2)[C@@H]2C(=O)N(Cc3ccccc3)C(=O)[C@@H]21	-0.8	-1.0	-0.8	-0.5	-1.9	2.1	·	·
CC(C)NCc1nnc(-c2ccc(Cl)cc2)o1	0.9	-1.8	-0.2	0.1	2.2	-1.2	·	·
CCCCN1C(=O)/C(=C/C=C2\Oc3ccccc3N2CC)SC1=S	1.0	-1.2	3.4	-1.3	2.6	0.0	·	·
C=CCN1C(=O)[C@@H](CC(=O)NCc2cccs2)[C@]2(C(=O)OCC)CCCCC/C=C/12	0.6	-0.7	·	3.2	·	-0.3	·	·
Cc1onc(-c2ccccc2)c1C(=O)Nc1nc2c(s1)C(=O)CC(C)(C)C2	-0.7	-0.5	-1.4	-2.5	-0.4	1.1	·	·
CC1=NN(C(N)=S)C(=O)C1N=Nc1ccc(Br)cc1 (configuration not stated)	1.8	0.0	2.5	9.8*	4.7	5.3	1.3	12.4*
Cc1sc2c(c1C)C(=O)NC(c1ccccc1F)N2 (configuration not stated)	0.5	0.8	1.3	0.5	5.3	4.0	·	·
CC(C)[C@@H]1OC(=O)[C@@H]2CCCN2C(=O)[C@H](C)OC(=O)[C@H](C)[C@@H](C(C)C)NC(=O)[C@@H]2CCCN2C(=O)[C@H]([C@H](C)Cc2ccccc2)NC(=O)[C@@H]2CCCN2C(=O)[C@@H](C(C)C)N(C)C1=O	·	-1.7	·	-2.1	·	1.0	·	·
O=C(Nc1ccccc1N1CCN(C(=O)c2ccccc2)CC1)c1cc2ccccc2o1	0.6	0.8	-0.5	2.5	0.5	2.2	·	·
Cc1ccc(-c2nc(NCc3ccco3)c3ccccc3n2)cc1	-0.7	0.9*	1.3	6.6*	5.5	8.3	0.2	5.7*
FC(F)(F)c1ccccc1Cc1c(-c2cccc(Cl)c2)nc2c3ccccc3ccn12	1.6	1.6*	·	8.3*	·	4.8	-0.2	4.0
SMILES	DAX1 inh-1	ssDAF12 agonist	DAX1 inh-2	hcDAF-12 act	FXN GAA850 act	hgDAF12 agonist	LXR ag	hcDAF12 ag
Cc1ccc(NC(=O)C2COc3ccccc3O2)cc1 (configuration not stated)	1.8	0.5	2.3	6.6*	2.8	12.0*	1.1	7.7*
COc1ccc(Cn2cc(COC(=O)NCCc3c[nH]c4ccccc34)nn2)cc1	-1.0	-1.4	·	-1.2	·	0.9	·	·
Cc1noc(C)c1CSCC(=O)Nc1cc(S(=O)(=O)N2CCCCC2)ccc1OC(C)C	-1.0	-1.4	1.3	-0.9	4.4	-2.4	·	·
C/C(=N\NS(=O)(=O)c1ccc([N+](=O)[O-])cc1)c1c[nH]c2ccccc12	-0.7	-0.3	0.6	10.6*	0.1	1.4	-0.2	1.6
Nc1cc2c3c(cccc3c1)C(=O)N(CCN1CCCC1)C2=O	-0.9	1.8*	-0.9	16.0*	2.3	-6.0	0.1	11.8*
N/C(=N\OC(=O)c1ccc(Cl)cc1Cl)c1ccccc1	2.5	0.1	2.3	7.3*	-0.6	10.3	2.1	25.1*
CC1=NN(c2ccccc2)C(=O)C1N=Nc1ccccc1 (configuration not stated)	0.7	0.1	1.9	8.0*	2.9	8.5	0.8	11.4*
O=C(COC(=O)c1n[nH]c2ccccc12)Nc1ccccc1F	1.6	1.8*	2.4	6.8*	4.9	7.5	0.6	8.2*
Cc1ccc(Nc2nc(-c3cccnc3)cs2)cc1Cl	0.9	0.8	3.7	11.1*	7.0	9.4	0.7	12.3*
Oc1c(Cl)cc(Cl)cc1C=Nc1cc(C(F)(F)F)ccc1N1CCc2ccccc2C1	3.4	3.2*	1.9	20.7*	2.4	20.3*	1.9	16.3*
CC(C)CNC(=S)NC1CC2CCC(C1)N2Cc1ccccc1 (configuration not stated)	0.8	-1.0	-1.5	6.8*	2.1	1.7	-0.3	1.5
Cc1[nH]n(C(N)=S)c(=O)c1N=Nc1ccc(Br)cc1	1.2	0.2	1.6	7.3*	1.5	5.3	1.3	13.6*
Cc1cc(Nc2ccc(F)cc2C)n2ncnc2n1	0.5	-1.1	-0.2	-2.5	1.4	5.4	·	·
N/C(=N\OC(=O)/C=C/c1ccccc1)c1cccnc1	2.6	-1.0	1.4	4.4	3.7	10.1	·	·
Oc1ccccc1-c1cc(-c2ccco2)[nH]n1	1.7	0.5	1.0	7.6*	5.5	11.7*	1.1	9.2*
CCc1ccc(NC(=O)c2cc(-c3ccc(OC)cc3)on2)cc1	-0.2	-1.9	-0.2	-0.6	0.9	0.2	·	·

Screens: PubChem BioAssay, The Scripps Research Institute Molecular Screening Center
